Where “and” joins values, the source holds several entries; their conditions need not be identical. Equal values may be shown once. Screen size: about 650,000 compounds; about 6,800 (1%) were called active. No stated cut-off is given here; in the data, active means activation above about 4.9%; inactive means the rest. The entries come from a sample that favours actives as a whole.

The values below come from PubChem BioAssay AID1508602 (The Scripps Research Institute Molecular Screening Center, 2020).

The assay deals with G-protein coupled receptor 151 (Homo sapiens) (UniProt Q8TDV0). Description: activates the human receptor GPR151, primary screen, cell-based, PathHunter beta-arrestin, luminescence (AID 1508602).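 Further: 0% = median of compound wells and 100% = cells with positive control.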 The following applies: PathHunter beta-arrestin GPR151 cells, at 11.2 µM, active compounds read high.
G-protein coupled receptor 151 (Homo sapiens), sequence (Q8TDV0 whole entry, looked up): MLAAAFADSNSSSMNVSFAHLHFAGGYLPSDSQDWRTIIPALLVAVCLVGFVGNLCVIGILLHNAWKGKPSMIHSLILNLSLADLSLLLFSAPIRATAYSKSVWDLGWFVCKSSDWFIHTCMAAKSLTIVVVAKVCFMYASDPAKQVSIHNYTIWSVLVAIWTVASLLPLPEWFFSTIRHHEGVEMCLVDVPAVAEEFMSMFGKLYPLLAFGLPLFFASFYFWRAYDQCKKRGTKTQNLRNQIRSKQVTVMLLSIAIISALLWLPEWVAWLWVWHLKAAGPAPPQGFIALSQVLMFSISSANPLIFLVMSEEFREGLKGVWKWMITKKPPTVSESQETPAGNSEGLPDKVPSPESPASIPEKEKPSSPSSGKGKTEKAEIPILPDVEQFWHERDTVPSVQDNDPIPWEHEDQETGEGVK
With `COc1ccc(C(C)(C)C)cc1NC(=O)c1ccc2c(c1)NC(=O)C(C)S2` (configuration not stated), the activation is -1.1% (inactive).
With `c1ccc(NCc2cccc3ccccc23)nc1`, the activation was 5.45% (active).
As for `Cn1c(=O)c2cc(C(=O)NCCCN3CCCCCC3)sc2c2ccccc21`, the figure is 0.856% (inactive); as for `CCOC(=O)c1c(C)oc2c(Br)cc3oc(=O)c(C(=O)CC)cc3c12`, -0.749% (inactive); as for `CNC(=O)C(=O)Nc1cc(OC)ccc1OC`, -0.733% (inactive).
As for `CCN(CC)S(=O)(=O)c1ccc(C)c(NS(=O)(=O)c2cccc(C#N)c2)c1`, the figure is 5.51% (active); as for `COCCNc1nc2nonc2nc1N(C)Cc1ccc(C)cc1`, -1.03% (inactive); as for `COc1cccc2c1OCC(CN1CCN(C3CCCCC3)C(CCO)C1)=C2` (configuration not stated), 2.61% (inactive).
As for `COc1ccc(-c2noc(-c3ccc(Br)cc3)n2)cc1`, the figure is -0.475% (inactive); as for `CCOC(=O)C1=C(C)N=c2s/c(=C\c3ccc(OC)c(Br)c3)c(=O)n2C1c1ccc2c(c1)OCO2` (configuration not stated), 3.22% (inactive); as for `COc1ccc(-n2c(=S)[nH]c3cc(C(=O)Nc4cccc(Cl)c4)ccc3c2=O)c(OC)c1`, 1.31% (inactive).
Regarding `O=C(N/N=C\c1ccc(I)o1)c1ccc(Br)cc1`, the activation is 1.14% (inactive).
The same measure for `CCC(=O)Nc1cc(-c2ccco2)nn1-c1nc(CC)cc(=O)[nH]1`: -0.772% (inactive); for `C#CCOc1ccc(C=C2C(=O)NC(=S)NC2=O)cc1Cl`: -0.112% (inactive).
As for `CCOc1c(Cl)cc(CNCc2ccccc2)cc1OC`, the figure is 5.18% (active); as for `COc1ccccc1C1C(C#N)=C(N)Oc2n[nH]c(-c3ccc4ccccc4c3)c21` (configuration not stated), -0.23% (inactive); as for `CCOC(=O)C1=C(C)N(Cc2ccco2)C(=O)C1(NC(=O)c1ccccc1)C(F)(F)F` (configuration not stated), 0.126% (inactive).
For `O=C(Nc1ccccc1)c1cnc(NCCN2CCOCC2)s1`, the activation is -2.52% (inactive).
The same measure for `O=C(c1ccc(Cl)cc1)N1CCCC1`: -0.435% (inactive).
The same measure for `CC/C=C\C/C=C\C/C=C\C/C=C\C/C=C\C[C@H]1O[C@H]1CCC(=O)OC`: 0.982% (inactive); for `CCOC(=O)N1CCN(C(=O)CSc2nnc(-c3ccc(OC)cc3)o2)CC1`: -0.713% (inactive); for `Cc1sc2nc(Cc3ccccc3)[nH]c(=O)c2c1C`: 0.303% (inactive).
The same measure for `O=C(CN1CCOCC1)Nc1c(Cl)cc(Cl)cc1Cl`: 8.12% (active).
As to `COC(=O)c1c(NC(=O)Nc2ccc(Cl)c(Cl)c2)sc2c1CCCC2`, the activation was 8.57% (active).
As for `CCN1CCN(C(=O)Cn2nc(Cc3cccnc3)c3ccccc3c2=O)CC1`, the figure is 1.14% (inactive); as for `Cc1cc(N2CCCC2)nc(N2CCN(C(=O)c3ccccc3Cl)CC2)n1`, 0.558% (inactive); as for `CCOC(=O)c1ccc(CNC(=O)c2cc(CCc3ccccc3)no2)o1`, 0.0388% (inactive).
As for `CCOc1ccc(C(=O)Nc2ccc3c4c(cccc24)CC3)cc1`, the activation is 0.563% (inactive).
The same measure for `CC(C)CC(=O)NC(=S)Nc1ccc(F)cc1F`: 2.41% (inactive).
As for `Cc1ccc(CNC(=O)CN(C)S(=O)(=O)c2ccccc2)cc1`, the activation was -0.21% (inactive).
The same measure for `FC(F)(F)c1cccc(CNc2nc(Nc3ccc(N4CCOCC4)cc3)nc3c2ncn3-c2ccsc2)c1`: 0.773% (inactive).
The same measure for `O=C(Nc1ccc(N2CCCCC2)c(Cl)c1)c1ccc([N+](=O)[O-])o1`: 1.67% (inactive); for `CC1CCN(CC(=O)Nc2ccc(Cl)cc2)CC1`: -1.21% (inactive).
For `CC(Nc1n[nH]c(=O)[nH]c1=O)C(=O)N/N=C/c1cccnc1` (configuration not stated), the activation was -0.752% (inactive).
Regarding `O=C(Cc1cccs1)Nn1c(-c2cccc([N+](=O)[O-])c2)nc2ccccc2c1=O`, the activation is 5.65% (active).
For the compound `Cc1ccc(NC(=O)C2CCCN(S(=O)(=O)c3ccc4c(c3)oc(=O)n4C)C2)cc1C` (configuration not stated), the activation is -0.645% (inactive).
As for `C=CCN1C(=O)/C(=C\c2cc(Br)ccc2OCC)C(=O)NC1=S`, the figure is 0.0155% (inactive); as for `CC(CO)(CO)NC(=S)NC(=O)c1ccccc1`, -2.1% (inactive); as for `CC(C)CC(=O)N1CCc2ccccc2C1`, -1.1% (inactive).
As for `COCCn1c(=NC(=O)c2c(C)cnn2C)sc2cc(Cl)ccc21`, the figure is -0.961% (inactive).
The same measure for `COc1ccccc1N1CCN(C(=O)c2cc(-c3ccc(Cl)c(Cl)c3)nc3ccccc23)CC1`: -0.435% (inactive); for `O=C(NCc1nnc(SCC(=O)N2N=C(c3cccs3)CC2c2ccc(F)cc2)n1Cc1ccccc1)c1cccc(F)c1` (configuration not stated): 5.02% (active); for `Cc1ccc(C2CC(c3cccs3)=NN2C(=O)CSc2nnc(CNC(=O)c3cccs3)n2Cc2ccccc2)cc1` (configuration not stated): -0.904% (inactive).
On to `COc1cccc(C2SCC(=O)N2c2cccc(C)c2)c1OC` (configuration not stated), for which the activation was 5.36% (active).
Consider `C1CCC(Nc2nc3nonc3nc2NC2CCCCC2)CC1`, for which the activation was -0.129% (inactive).
As for `CCCCOC(=O)C1=C(C)NC2=C(C(=O)CCC2)C1c1cccc([N+](=O)[O-])c1` (configuration not stated), the figure is 6.33% (active).
As for `CCOC(=O)c1sc(NC(C)=O)c(C#N)c1C`, the figure is -1.06% (inactive) and -0.982% (inactive); as for `O=C(NC(c1ccccc1)C(C(=O)c1ccccc1)C(=O)c1ccccc1)OCCc1ccccc1` (configuration not stated), -0.699% (inactive); as for `CCOc1ccc(NC(=O)Nc2ccc(N(C)C(C)=O)cc2)cc1`, 6.4% (active).
As for `COc1ccc(-c2coc3cc(OC4OC(COC5OC(C)C(O)C(O)C5O)C(O)C(O)C4O)cc(O)c3c2=O)cc1` (configuration not stated), the figure is -0.0364% (inactive); as for `O=C1CCC(CCNCCOc2ccc(F)cc2)N1CCc1ccccc1` (configuration not stated), -0.404% (inactive); as for `COc1ccc2c(Cl)c(C(=O)Nc3ccc(N(C)C(C)=O)cc3)sc2c1`, 0.165% (inactive).
For `CCOC(=O)c1ccc(NC(=O)CSc2nc(NCc3ccc(Cl)cc3)c3ccccc3n2)cc1`, the activation is -0.895% (inactive).
The same measure for `CCOc1ccc(C(=O)Nc2ccc(C(=O)OC)cc2)cc1[N+](=O)[O-]`: 1.51% (inactive); for `COc1ccccc1-c1cc(N)n(S(=O)(=O)c2ccccc2)n1`: -0.0893% (inactive); for `COc1ccc(/C=C(\C#N)C(=O)Nc2cccc(S(=O)(=O)N3CCCCC3)c2)cc1`: 6.12% (active).
As for `CCOc1ccc(CCNC(=O)Cn2c(-c3cncs3)nc3ccccc32)cc1OCC`, the figure is -0.67% (inactive); as for `CCOC(=O)c1c(NC(=O)c2cc(S(N)(=O)=O)c(Cl)cc2Cl)sc2c1CCC(C)C2` (configuration not stated), 0.0074% (inactive).
On to `Cc1ccccc1C(=O)NCc1nc(-c2ccc(Cl)cc2)no1`, for which the activation is 6.7% (active).
As for `COc1cccc2cc(C(=O)N(C)C)c(=O)oc12`, the figure is 5.93% (active).
As for `O=[N+]([O-])c1cccc(COC2=NS(=O)(=O)c3ccccc32)c1`, the figure is 0.739% (inactive).
The same measure for `Cc1ccc(OCC(=O)Nc2nncs2)cc1`: 0.547% (inactive); for `Cc1ccc(NC(=O)CSc2nnc3sc4ccccc4n23)cc1`: -0.639% (inactive).
Consider `COc1ccc(F)c(CC2(CCC(=O)N(CCO)Cc3ccccc3)CCC(=O)N2)c1` (configuration not stated), for which the activation is -0.346% (inactive).
As for `Cc1ccc([N+](=O)[O-])cc1NC(=O)CC12CC3CC(CC(C3)C1)C2`, the figure is 2.69% (inactive); as for `COc1cc(OC)cc(-c2nc3ccccc3c(=O)n2NC(=O)Cc2cccs2)c1`, 1.45% (inactive); as for `O=C(Cn1c(NCCO)nc2ccccc21)c1ccc(Cl)cc1Cl`, 7.58% (active).
Take `COc1ccccc1-n1c(C)nc2cc(C(=O)NCc3ccc4c(c3)OCO4)ccc21`: the activation was -0.911% (inactive).
With `O=C1c2cccnc2C(=O)N1Cc1ccc(S(=O)(=O)NCc2ccccc2Cl)cc1`, the activation is -0.655% (inactive).
Consider `Cc1ccc(C2=CC(c3ccccc3F)n3nnnc3N2)cc1` (configuration not stated), for which the activation was 0.122% (inactive).
The same measure for `O=C(CSc1nnnn1-c1ccc(F)cc1)N1CCc2ccccc21`: -1.53% (inactive); for `CCC(C)Nc1nc2c(c(=O)[nH]c(=O)n2C)n1CC(O)COC(C)C` (configuration not stated): 5.88% (active); for `Cc1ccc(N2C(=O)CC(NCc3ccc(F)cc3)C2=O)cc1` (configuration not stated): -0.0057% (inactive).
As for `O=C(CN1C(=O)COc2ccc(Cl)cc21)Nc1ccccc1F`, the figure is 0.859% (inactive); as for `COc1ccc(Cn2ccnc2SCC(=O)NCc2ccco2)cc1`, 0.251% (inactive); as for `COc1cc(C2Nc3cc(C)c(C)cc3NC3=C2C(=O)CC(C)(C)C3)cc(OC)c1OC` (configuration not stated), 0.742% (inactive).
The same measure for `Brc1cnc(NC2CCCCC2)nc1`: 7.99% (active).
For the compound `O=C(NCCc1ccc(N2CCCC2)cc1)c1ccc(F)cc1`, the activation is 0.277% (inactive).
As for `Cc1ccc(NCC(=O)N/N=C\c2ccc(I)o2)cc1`, the figure is 5.65% (active); as for `Cc1ccccc1-n1nc2c(c1NC(=O)C1CC1)CSC2`, 1.82% (inactive).
The same measure for `CCOC(=O)c1cc2c(=O)n3ccccc3nc2n(Cc2ccco2)c1=NC(=O)c1ccc(Cl)cc1`: -0.357% (inactive); for `Cc1ccc2oc(-c3cccc(NC(=O)c4ccc(F)cc4)c3)nc2c1`: 0.17% (inactive); for `Cn1c2ccccc2c2nnc(SCCCCC(=O)Nc3cccc4ccccc34)nc21`: -1.31% (inactive).
The same measure for `COC(=O)CCC(=O)Nc1ccc(S(=O)(=O)N2CCOCC2)cc1`: -0.0636% (inactive); for `COc1cc(OC)cc(C(=O)Nc2ccc3c4c(cccc24)CC3)c1`: 16.6% (active).
In the case of `Nc1nnc(SCC(=O)OCC(=O)NCc2ccccc2)s1`, the activation was -1.05% (inactive).
The same measure for `Oc1ccc(-c2n[nH]c(=S)o2)cc1`: -2.2% (inactive); for `O=C(NC1CC1)c1ccc(-c2cccc(C(=O)NCc3ccccc3)n2)cc1`: -1.55% (inactive).
As for `COCCNc1nc2nonc2nc1N(C)Cc1ccncc1C`, the figure is 8.73% (active); as for `O=C(c1ccc(CNS(=O)(=O)c2ccc(Cl)cc2)cc1)N1CCCC1`, 6.5% (active).
The same measure for `CC1=C(C(=O)Nc2nc3ccc(Br)cc3s2)C(c2ccccc2C)C2=C(CC(C)(C)CC2=O)N1` (configuration not stated): 1.38% (inactive); for `NC(=O)c1nc(-c2cccc(Cl)c2)nc2c1[nH]c(=O)n2-c1ccccc1`: -0.457% (inactive).
